HCMV antiviral: blocks human cytomegalovirus replication; activity change, negative = inhibition, % at 57.5 µM; actives 4.5% (n = 410,000); AID 1259415; HFF cells, HCMV-luciferase reporter, 72 h; hits give low values; in the data active = activity change below about -60%; inconclusive = no clear call, values can overlap the other calls; inactive = above about -39%
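Luciferase read-out from HCMV-luciferase-infected HFFs (MOI 1 PFU/cell) 72 h post infection at 37C; compounds added after 16 h cell attachment; activity normalized between buffer-only basal and Salinomycin (10uM) inhibitor controls.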
FMDV inh: blocks foot and mouth disease virus; FMDV antiviral cell-based qHTS; Potency, µM (series often up to 57.9 µM), most hits filed as inhibitors; actives 1.2% (n = 410,000); AID 1159524; calls by dose curve; tested in HEK293T cells; also: read-out not given here; nearly all actives have a fitted effect of over 45% in size
Marburg entry inh: inhibitors of Marburg virus binding or cell entry | Potency, µM (highest dose often 37.8 µM), actives largely listed as inhibitors | Marburg virus pseudotyped entry inhibition, cell reporter | actives 1.8% (n = 300,000); calls by dose curve; tested in HEK293 cells
Lassa entry inh: Lassa virus entry inhibition. Lassa virus pseudotype entry inhibition, cell reporter. actives 1.2% (n = 300,000). Potency, µM (doses to about 37.9 µM), actives largely listed as inhibitors. AID 540256; calls by dose curve; tested in HEK293 cells; also: nearly all actives have a fitted effect of over 50% in size
HCV inh: inhibitors of hepatitis C virus infection | Huh7.5.1 HCVcc-Cre infection, luciferase reporter, 44 h | Potency, µM (series often up to 41.8 µM), usual class: inhibitors | actives 3.4% (n = 340,000) | AID 651820; active = well fitted inhibition curve with a large enough effect; inconclusive = small, poorly fitted or top-dose-only effect, or another doubt; inactive = no such curve, though single readings can be large or run the other way
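Seed cells (1,000/well) for 4 h; treat with compound and infect with HCVcc-Cre, moi about 0.5. Incubate 44 h, then detect luciferase activity.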
SARS PLpro yeast: SARS-CoV PLP inhibition in yeast; S. cerevisiae expressing SARS-CoV PLpro, growth rescue; Potency, µM (highest dose often 32.9 µM), actives largely listed as activators; actives 0.19% (n = 330,000); AID 485353; calls by dose curve; also: nearly all actives have a fitted effect of over 55% in size
Hits are given with their value; 0 = inactive; ? = inconclusive; - = no result given; + = active, no number; ! = not active in a repeat. Shown are actives, neighbours in structure and some others; about 8% of the full set was active somewhere.

SMILES	HCMV antiviral	FMDV inh	Marburg entry inh	Lassa entry inh	HCV inh	SARS PLpro yeast
CCOC(=O)N1CCN(c2nc(-c3ccc(OC)cc3)no2)CC1	?	0	0	0	12.6µM	0
O=C(CCl)Nc1cn(-c2ccccc2)nc1-c1ccccc1	-95.7	20µM	16.4µM	4.11µM	2.82µM	0
Cc1cc2cc(CN(CC3CCCO3)C(=S)NCc3ccco3)c(=O)[nH]c2cc1C (stereo not drawn)	0	0	0	0	0	0
Cc1ccc(CNc2ncnc3sc(C(=O)N4CCC[C@H]4C(N)=O)c(C)c23)o1	-	0	-	-	-	-
Cc1cc(C(=O)CSc2nnc(-c3ccc(Cl)cc3)n2C)c(C)n1CC1CCCO1 (stereo not drawn)	0	0	0	0	0	0
Cc1cccc(C)c1NC(=O)C1CCCN(S(=O)(=O)c2c(C)noc2/C=C/N(C)C)C1 (stereo not drawn)	0	0	0	0	-	-
CCOC(=O)C1CCCN(C(=O)C2CCCN(S(=O)(=O)c3ccc4c(c3)oc(=O)n4C)C2)C1 (stereo not drawn)	0	0	0	-	0	0
Cc1ccc(C)c(N(CC(=O)NC2CCCC2)C(=O)c2cc3cc4cc(C)ccc4nc3s2)c1	0	-	0	0	22µM	0
Fc1ccc(CNCCc2c[nH]c3ccccc23)cc1	0	0	10µM	0	0	0
CCOC(=O)c1c(NC(=O)c2ccc(S(=O)(=O)N(C)CC3CCCO3)cc2)sc2c1CCN(C)C2 (stereo not drawn)	0	0	-	-	13µM	0
CCC1CCCCN1C(=O)CSc1nc(N)cc(N)n1 (stereo not drawn)	-65.2	0	-	-	0	0
CCCCN=CN1c2cc(OC)ccc2-n2cccc2C1c1ccccc1 (stereo not drawn)	0	-	-	-	-	-
Cc1sc2ncnc(N3CCC(C(=O)Nc4ccc(Br)cc4Br)CC3)c2c1C	0	20µM	11µM	?	?	0
COc1cc(-c2cccc([C@H]3[C@@H]4C=CC[C@@H](C)[C@@H]4C(=O)N3Cc3ccccc3)c2)cc(OC)c1OC	0	0	-	-	10µM	0
OC(c1ccco1)c1nc(-c2ccc(F)c(Cl)c2)cs1 (stereo not drawn)	-65	0	-	-	-	-
Cc1ccccc1[C@@]1(C)ON(c2ccccc2C(F)(F)F)C1=O	0	?	-	-	?	0
Cc1ccc(C)c(N2CCN(c3nc4ccccc4c(=O)n3-c3ccccc3)CC2)c1	0	?	0	0	-	-
O=C(NNc1ccc([N+](=O)[O-])cc1[N+](=O)[O-])c1ccco1	-	20µM	?	?	0	0
Cc1cccc(-n2c(SCC(=O)N3CC(=O)Nc4ccccc43)nc3ccccc3c2=O)c1C	-64.5	?	0	-	?	0
CCOC(=O)c1ccc(NC(=S)NCCCN2CCOCC2)cc1	0	0	-	-	0	0
CCOc1ccc(-c2cc(CCCC(=O)NCCc3ccc(OCC)c(OCC)c3)no2)cc1	0	0	?	?	-	-
Cc1nn(C)cc1CN(C)C(=O)c1nn2c(c1Cl)NC(c1cccs1)CC2C(F)(F)F (stereo not drawn)	-77.5	-	0	0	0	0
Cc1ccc(NC(=O)CSc2nc(C)c(Cc3ccccc3)c(=O)[nH]2)cc1	-64!	0	0	0	0	0
O=C1CC(c2ccc(F)cc2)CC2=C1C=Nc1ccccc1N2 (stereo not drawn)	0	?	?	-	0	0
O=C(NNC(=O)c1ccc([N+](=O)[O-])o1)c1ccccc1	-92.0	0	?	0	?	0
SMILES	HCMV antiviral	FMDV inh	Marburg entry inh	Lassa entry inh	HCV inh	SARS PLpro yeast
CN(c1ccccc1)S(=O)(=O)c1cccc(NC(=O)CSc2ncn[nH]2)c1	-68.2	35.5µM	?	?	?	0
CC(C)(C)CN1CCN(Cc2nc(-c3ccc(F)cc3)cs2)CC1CCO (stereo not drawn)	-63.6	?	?	0	2.24µM	0
COc1cccc(NC(=O)CSc2nc3c(sc4ccccc43)c(=O)n2CCN(C)C)c1	0	0	?	?	?	0
CC12C=C(C=Cc3ccc(C(F)(F)F)cc3)C(C)(C1)C(c1ccc(C(F)(F)F)cc1)CC2=O (stereo not drawn)	-	-	0	-	-	-
CCOC(=O)CSc1nc2ccc(NC(=O)CSc3nnnn3Cc3ccccc3)cc2s1	0	0	0	0	0	0
COc1ccc(OC)c(CCNC(=O)c2cnn(-c3ccccc3Cl)c2C2CCN(C(=O)OC(C)(C)C)CC2)c1	0	?	-	?	-	-
CCCCCCSc1cccc(-c2nc3ccccn3c2NCc2ccccc2)c1	-65.3!	25.1µM	-	-	0	0
Cc1ccc(OCC(O)CN2CCC(Cc3ccccc3)CC2)c(C)c1 (stereo not drawn)	-77	0	-	-	11µM	0
NC(=O)c1cc([N+](=O)[O-])ccc1NCc1ccc(F)cc1	-81	0	-	-	2.5µM	0
COc1ccc(CNC(=O)C2CCCN(c3nnc(C)c4c(C)n(-c5ccc(C)cc5)nc34)C2)cc1 (stereo not drawn)	0	0	-	0	-	-
CCOC(=O)c1ccc(NC(=O)c2ccc(OC(C)C)c(OC)c2)cc1	0	39.8µM	?	0	?	0
Cc1cc(CNC(=O)c2cnn(-c3nccc(-c4cc(C)sc4C)n3)c2C2CC2)on1	-	0	-	-	-	-
Cc1ccc(-c2n[nH]c(=O)c3ccccc23)cc1S(=O)(=O)NCC1CCCO1 (stereo not drawn)	0	0	0	0	0	0
CCOC(=O)c1c(-c2ccc(F)cc2)csc1NC(=O)C1CCCO1 (stereo not drawn)	-60.3	0	0	0	0	0
O=C(Nc1nc2cc3c(cc2s1)OCCO3)c1cccs1	0	?	-	-	11µM	0
COc1cc([N+](=O)[O-])c2ncsc2c1	0	0	0	0	0	0
O=C(Nc1cccc([N+](=O)[O-])c1)Nc1cccc([N+](=O)[O-])c1	?	?	?	?	?	0
CCOC(=O)N/N=C1\C[C@@H](O)[C@@H](O)[C@@H]2[C@@H]3C(=O)N(Cc4ccccc4)C(=O)[C@@H]3CC[C@H]12	-	-	0	-	-	-
COc1ccc(C(=O)Nn2c(SCC(=O)NC3CCCC3)nc3ccccc3c2=O)cc1	0	18µM	?	?	0	0
COCC(=O)Nc1cc(C(=O)N2CCCOc3c(cccc3OC)C2)c2c(c1)nc(C1CCC1)n2C	-	0	-	-	-	-
CCCCCN=c1ccn(Cc2ccccc2)c2ccccc12	-	40µM	-	-	-	-
Cc1cc(C)nc(-n2ncc3c2CC(c2ccccc2)CC3=O)n1 (stereo not drawn)	?	0	0	?	0	?
Cc1nn(C)c(Cl)c1CN1CCC(CO)(CCOc2ccccc2)CC1	0	?	?	0	0	0
Cc1oc(-c2ccccc2NC(=O)c2ccccc2)nc1CNC(=O)c1c(-c2ccccc2)noc1C	-	0	-	-	-	-
Cc1nc2cnc(Nc3ccccc3)nc2n(C2CC2)c1=O	-	0	-	-	-	-
Cn1c2ccccc2c2c(C(=O)N3CCN(c4cccc(Cl)c4)CC3)cn(C3CCCCC3)c(=O)c21	?	0	7.08µM	?	-	-
Oc1nc(Nc2cccc(Cl)c2)sc1/C=C1\C=Nc2ccccc21	0	?	?	?	0	0
O=C(Cn1nc(Cc2ccncc2)c2ccccc2c1=O)Nc1cccnc1Cl	0	0	-	-	0	0
CCOC(=O)c1c(-c2ccc(C)cc2)csc1NC(=O)C1CCCO1 (stereo not drawn)	0	?	?	?	11.2µM	0
COc1ccc(CN(CCC(c2ccccc2)c2ccc(OC(C)C)cc2)C(=O)CCl)cc1OC (stereo not drawn)	-100	4.5µM	?	?	?	0

From PubChem BioAssay
